IL1B NFkB pot: enhances IL-1B driven NFkB nuclear translocation; activation, % at 2 µM; HUVEC IL-1B NFkB p65 nuclear translocation imaging; actives 0.3% (n = 94,000);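 active means activation above 40%, about the mean plus 3 SD, also judged a hit on visual image review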;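 further: percent activation is computed from the nuclear over cytoplasmic p65 intensity ratio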
NFkB transloc inh: blocks IL-1B driven NFkB nuclear translocation in HUVEC cells; HUVEC IL-1B NFkB p65 nuclear translocation imaging; inhibition, % at 2 µM; actives 0.43% (n = 94,000);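 active means inhibition above about 30% together with a positive call from visual inspection of the well image, limit read from the data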;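 further: nuclear over cytoplasmic p65 intensity ratio measured by imaging; 0% = IL-1B stimulated DMSO wells and 100% = unstimulated DMSO wells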
Cav3 T inh: inhibitors of human Cav3.2 T-type calcium channel | B-score at 10 µM | Cav3.2-expressing cells, Fluo-4 calcium fluorescence FDSS; hits give low values | actives 4% (n = 100,000) | AID 449739;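 active means single-dose well whose peak fluorescence ratio is a statistical outlier from its plate by either plate-standardised score or position-corrected B-score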
IL1B cytotox: toxic to HUVEC cells under IL-1B stimulation. actives 0.41% (n = 94,000). AID 845. cell count reduction, % at 2 µM. HUVEC cell count loss, Hoechst imaging, IL-1B stimulated;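 active means cell count reduction more than 3 SD above the screen-wide mean, cut at about 70% in these data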;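 further: normalized per plate to untreated control cells as the no-loss baseline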
The depositor's hits bear a star; · = not tested or not shown. Only some compounds are listed: those with a hit (about 4.4% of all), similar ones and a draw of the others.

SMILES	IL1B NFkB pot	NFkB transloc inh	Cav3 T inh	IL1B cytotox
CCOc1ccccc1CN(CCc1ccc2c(c1)OCO2)Cc1ccccn1	0	0	-4.3*	18
O=C(ONc1ccc(N=NC(=O)c2ccccc2O)cc1)c1ccccc1	·	·	-4.5*	·
O=C(Nc1nc2ccccc2s1)C1CC(=O)N(c2ccccc2)C1 (stereo not drawn)	-1	1	-5.1*	0
Cc1onc(-c2c(Cl)cccc2Cl)c1C(=O)NCc1ccco1	14	-14	-0.006	-9
COc1ccc(/C=C2\CCc3ccccc3C2=O)cc1Cn1cccn1	20	-20	-3.7*	-7
Cc1csc2nc(CNS(=O)(=O)c3cccnc3)cn12	5	-4	1.6	-13
Cc1ccc(SCCNC(=O)c2ccc(C)c(S(=O)(=O)Nc3cccc(C)c3)c2)cc1	-3	3	-4.6*	-44
CN(C)CCCn1c(NC(=O)C2CCCCC2)nc2ccccc21	12	-12	-3.6*	-14
COc1cnn(-c2ccc(C)cc2)c(=O)c1SCc1ccccc1	·	·	0.0035	·
CCCn1c(=O)[nH]c2ccccc21	10	-10	0.55	3
CCc1ccc2[nH]c(=O)c(CN(Cc3ccccc3OC)Cc3nnnn3Cc3ccco3)cc2c1	6	-6	-0.19	-12
COc1cccc(NS(=O)(=O)c2c(C)n(C)c(=O)n(C)c2=O)c1	-8	8	-0.04	16
CCCC(=O)NC(Nc1cc(C(F)(F)F)ccc1Cl)C(Cl)(Cl)Cl (stereo not drawn)	-5	5	-1.9	-60
N#CC(C(=O)NCc1ccccc1)c1nc2ccccc2nc1N1CCCC1 (stereo not drawn)	-2	2	-6*	10
O=C(COC(=O)CCCc1c[nH]c2ccccc12)Nc1ccc2c(c1)OCO2	-6	6	-1	-4
Cc1ccc(-c2nc(CS(=O)CC(=O)NCc3ccc(Cl)cc3)c(C)o2)cc1 (stereo not drawn)	·	·	-6*	·
CC(C)C[C@H](N)c1cn([C@@H](Cc2ccc(O)cc2)C(=O)N2CCNCC2)nn1	·	·	0.63	·
COCc1cc(C)nc(N2CCN(Cc3ccccc3)CC2)c1C#N	0	0	1.1	-18
CN(C)c1nccc(N(Cc2ccccc2)Cc2ccccc2)c1C#N	2	-2	-5.7*	-19
CCOC(=O)c1ccc(NS(=O)(=O)c2cccc3nsnc23)cc1	10	-10	0.00043	-37
CCOC(=O)C1=C(CSc2nncn2C)NC(=O)NC1c1cc(OCC)ccc1OCC (stereo not drawn)	0	0	·	-3
O=C1c2cccc3c([N+](=O)[O-])ccc(c23)C(=O)N1c1ccc(Cl)cn1	-30	30*	·	83*
CC(C)CCOC(=O)/C(=C/c1ccco1)NC(=O)/C=C/c1ccccc1	-4	4	-5.8*	0
CCc1ccc(OCC(=O)NCCOc2ccccc2)cc1	14	-14	-4.4*	-12
CCSc1nnc(NC(=O)CSc2nnc(-c3c[nH]c4ccccc34)n2CC)s1	21	-21	1.3	-8
SMILES	IL1B NFkB pot	NFkB transloc inh	Cav3 T inh	IL1B cytotox
Cc1nn(CCC#N)c(NC(=O)c2ccc(Cl)cc2Cl)c1P(=O)(Nc1ccc([N+](=O)[O-])cc1)N1CCOCC1 (stereo not drawn)	6	-6	-0.11	6
CCCCCn1c(CN2CCN(c3cccc(Cl)c3)CC2)nc2c1c(=O)n(C)c(=O)n2C	10	-10	-4.1	-4
Clc1ccc(CSc2nnc(-c3sccc3-n3cccc3)o2)cc1	-7	7	-1	-16
COc1ccc(C(=O)N(Cc2ccccc2)Cc2cc3cc4c(cc3[nH]c2=O)OCCO4)cc1	-72	72*	-2.9	-24
CCOC(=O)C1=C(C)NC(=O)NC1c1ccccc1Cl (stereo not drawn)	-13	13	-0.065	19
COc1ccc(NC(C)C(=O)Nc2ccc(C(C)(C)C)cc2)cc1Cl (stereo not drawn)	10	-10	-6*	0
CCNc1nc(NC(C)C)nc(N(C#N)Cc2ccccc2)n1	34	-34	·	-26
CCOC(=O)C[C@H]1c2cc(F)ccc2S(=O)(=O)N1C1CCCCC1	·	·	-0.36	·
Fc1ccc(C(c2nnnn2CCc2ccccc2)N2CCCc3ccccc32)cc1 (stereo not drawn)	24	-24	-7.9*	-13
O=C(Nc1ccccc1)C1(c2ccccc2)CC1(Cl)Cl (stereo not drawn)	·	·	-7.5*	·
Cn1c(N2CCN(C(=O)NCc3ccccc3)CC2)nc2ccccc21	0	0	-0.037	-28
COc1ccc(Nc2nc(C)cc(C)c2C#N)cc1OC	6	-6	-0.12	-5
O=C(Nc1ccc(N2CCCCC2)c(Cl)c1)c1ccc(N2CCOCC2)c([N+](=O)[O-])c1	0	0	-2.1	-3
CC1CCCN(C(=O)Nc2cccc(NC(=O)N3CCCC(C)C3C)c2)C1C (stereo not drawn)	-2	2	-5.8*	14
O=C(N/N=C/C=C/c1ccccc1)c1n[nH]c2c1CCC2	-34	34*	·	47
COc1ccc(OC)c(C(c2nnnn2C2CCCC2)N2CCc3ccccc3C2)c1 (stereo not drawn)	-2	2	·	2
O=C(COc1ccccc1)Nc1ccccc1N1CCN(c2ccccc2)CC1	42*	-42	-3.2	0
Cc1ccc(Cn2ccc(NC(=O)c3c(-c4ccccc4Cl)noc3C)n2)cc1	-8	8	-5.5*	-8
CCN(CC)c1nc2c(s1)C(=O)CC(C)(C)C2	11	-11	-0.092	-24
O=C1c2ccccc2N2C(=O)c3ccccc3C2N1O (stereo not drawn)	24	-24	-0.54	16
COc1ccc(NC(=O)CSc2nnc(Cc3cccn3C)n2-c2ccc(C)cc2)cc1OC	·	·	-2.2	·
CSc1ccccc1NC(=O)c1ccco1	·	·	0.62	·
O=S(=O)(NCc1csc(-c2cccnc2)n1)c1ccc(Cl)s1	-5	5	-0.11	39
Cc1nn(C2CCCCC2)c(N)c1-c1ccccc1	-9	9	-3.4*	-5
COC(=O)c1ccccc1NC(=S)NC(NC(=O)c1ccco1)C(Cl)(Cl)Cl (stereo not drawn)	12	-12	-1.1	-12
SMILES	IL1B NFkB pot	NFkB transloc inh	Cav3 T inh	IL1B cytotox
Cc1nc(N2CCN(C(=O)COc3ccccc3)CC2)c2c(C)c(C)sc2n1	-4	4	-4*	-43
CCOc1ccc(NC(=O)CSCc2cnn(-c3ccccc3)c2-n2cccc2)cc1	6	-6	-10*	3
COCc1cc(=O)n2[nH]c(C)nc2n1	·	·	0.045	·
CCCC(=O)CN1C(=O)C2(OCCO2)c2ccccc21	·	·	0.0084	·
Cc1ccc(-c2noc(CSc3nnnn3C3CCCCC3)n2)cc1	-5	5	-4.6*	-4
CC(C(=O)N/N=C/c1ccc(N(C)C)c(Br)c1)N(c1ccccc1)S(C)(=O)=O (stereo not drawn)	7	-7	-6*	-10
Cc1cccc(NC(=O)CCc2ccc(C)o2)c1	-1	2	0.54	6
COc1ccc(NC(=S)NCCN2CCOCC2)c(OC)c1	11	-11	0.61	19
COc1cnn(-c2ccccc2)c(=O)c1SCc1ccc(Cl)cc1Cl	-10	10	-4*	9
Cc1ccc(S(=O)(=O)NCC2CCC(C(=O)NCc3ccco3)CC2)cc1 (stereo not drawn)	3	-3	0.23	-13

Screening results: PubChem BioAssay, several laboratories
